# This is a sample that favours compounds with a hit; in the whole collection about 8% have one here.
# HT1080-NT tox – kills 2HG-producing HT-1080-NT fibrosarcoma cells | HT-1080-NT fibrosarcoma viability, CellTiter-Glo ATP luminescence, 48 h | Potency, µM (titrated, usually from 46.1 µM), for inactives: top-dose activity, negative = less viability, actives largely listed as cytotoxic | 360,000 compounds, 1.6% hits | AID 686970;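 note: NT is the 2HG producing partner of a matched IDH1 knockdown line; 0% = DMSO-treated cells and -100% = media-only wells without cells; nearly all actives have a fitted effect of over 55% in size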
#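 Compounds were tested in concentration-response format on HT-1080-NT cells for 48 hours at 37 degrees C. Cell viability came from CellTiter-Glo luminescence; curves were classified by r2, response magnitude and activity.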
# KB-V1 MDR tox – KB-V1 MDR subline cytotoxicity | Potency, µM (top dose mostly 46.1 µM), hits mostly cytotoxic | 400,000 compounds, 3.4% hits | KB-V1 MDR cells viability, CellTiter-Glo, 72 h; note: % is set by controls: 0 for no effect and ±100 for the full control effect; nearly all actives have a fitted effect of over 60% in size
#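 Potencies derive from concentration-effect curves fitted to normalized luminescence (CellTiter-Glo) of KB-V1 cells treated for 72 h at 37 degrees C in phenol-red-free DMEM containing 10% FBS.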
# HT1080 IDH1KD tx – kills HT-1080 cells with IDH1 knockdown. HT-1080 IDH1 knockdown viability, ATP luminescence, 48 h. Potency, µM (titrated, usually from 46.1 µM), inactives show at the highest dose activity, negative = toxicity, hits mostly cytotoxic. 360,000 compounds, 2% hits. AID 686971;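 note: 0% = DMSO wells and -100% = cell-free medium wells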
#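 In this qHTS, HT-1080 cells depleted of IDH1 are exposed for 48 h at 37 °C to compound titrations. Toxicity is scored from CellTiter-Glo luminescence, with DMSO as full viability and medium alone as none.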
# KB-3-1 tox – kills parental KB-3-1 adenocarcinoma cells; KB-3-1 viability, CellTiter-Glo ATP luminescence, 72 h; Potency, µM (highest dose often 46.1 µM), usual class: cytotoxic; 400,000 compounds, 1.4% hits; note: % is set by controls: 0 for no effect and ±100 for the full control effect; nearly all actives have a fitted effect of over 60% in size
#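 Cytotoxicity measured as CellTiter-Glo luminescence after 72 h at 37 C. Compound titrations were pinned onto drug-naive KB-3-1 parental adenocarcinoma cells grown in DMEM with 10% FBS, and normalized data fitted to concentration-response curves.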
# SW480 rereplic – induces DNA re-replication in SW480 colon adenocarcinoma cells | SW480 DNA re-replication, Hoechst DNA content imaging, 48 h | Potency, µM (series often up to 46.1 µM), without a hit: at the top dose re-replication activation, most hits filed as activators | 340,000 compounds, 1.8% hits | AID 624297; note: % of control where 0% means no effect; nearly all actives have a fitted effect of over 55% in size
#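 Cells (250 per well) received 23 nL compound or DMSO by pin tool and were kept 48 hr at 37 C, 5% CO2. Nuclei were then stained with Hoechst for 40 min and scanned for DNA content.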
# MCF10A rerep – inducers of DNA re-replication in MCF 10A breast cells; AID 624296; Potency, µM (doses to about 46.1 µM), for inactives: at the highest dose activity, positive = re-replication, actives largely listed as activators; 350,000 compounds, 2.9% hits; MCF 10A DNA re-replication, Hoechst nuclear intensity, 48 h; note: % of control where 0% means no effect; nearly all actives have a fitted effect of over 50% in size
# * marks the source's active call; other numbers are inactive results; i = inactive; u = inconclusive; x = no result given. Calls come from the whole dose curve; as a rule, active = well fitted curve in the direction sought with a large enough effect; inconclusive = small, poorly fitted or top-dose-only effect, or another doubt; inactive = no such curve, though single readings can be large; an effect the other way counts as inactive or inconclusive. Potency is the fitted concentration of half-maximal effect.
SMILES,HT1080-NT tox,KB-V1 MDR tox,HT1080 IDH1KD tx,KB-3-1 tox,SW480 rereplic,MCF10A rerep
FC(F)(F)C(F)(F)C(F)(F)C(F)(F)C(F)(F)C(F)(F)F,x,x,x,x,-1%,-5%
COc1cc(-c2nnc(NC(=O)CCS(=O)(=O)c3ccccc3)o2)cc(OC)c1OC,21µM*,i,u,i,u,18µM*
O=S(=O)(c1ccc(Br)cc1)c1nc(-c2ccco2)oc1SCc1ccccc1Cl,x,i,x,u,x,x
CCc1cc2c(C)cc(=O)oc2cc1OC(=O)C1CCCN1C(=O)OC(C)(C)C (centres undefined),12%,i,3%,i,18µM*,11%
O=C1OCCN1C(=O)[C@H]1[C@H](c2ccc(F)cc2)C(c2ccc(F)cc2)=NN1c1ccc(Br)cc1,-18%,u,-25%,i,u,u
O=C(NC1CCCCC1)c1ccccc1NC(=O)C1CC(=O)N(c2ccccc2)C1 (centres undefined),5%,i,-17%,i,-3%,2%
CCC(C(=O)Nc1cc(C)ccc1OC)n1nnc(C(=O)OC)c1C(=O)OC (centres undefined),x,i,x,i,x,x
O=C(NCCN1CCN(c2ccccc2)CC1)c1ccc2c(c1)[nH]c(=S)n1c3ccccc3nc21,-15%,u,-17%,i,-4%,u
COCCNC(=O)C1CCC(Cn2c(=S)[nH]c3ccccc3c2=O)CC1 (centres undefined),-10%,i,-9%,i,-6%,13%
Cc1cc([N+](=O)[O-])nn1CCCC(=O)N1CCN(c2ccc(F)cc2)CC1,-5%,18µM*,1%,i,-54%,-5%
Cc1cccc2c(C(=O)N3CCN(C(=O)c4ccco4)CC3)cc(-c3cccc(Br)c3)nc12,u,9.2µM*,18µM*,u,u,18µM*
COc1ccc(-n2nc(C(=O)N3CCN(c4cccc(C(F)(F)F)c4)CC3)c3c4ccccc4n(C)c3c2=O)cc1Cl,x,u,x,i,x,x
O=C(Nc1cccc(S(=O)(=O)N2CCCCCC2)c1)c1ccc(Cl)nc1,-9%,i,-27%,i,-6%,-36%
Cc1cc(C)c(S(=O)(=O)NCCc2cc3cc(C)c(C)cc3[nH]c2=O)c(C)c1,x,i,x,i,x,x
COc1ccccc1-n1c(=O)n(C)c2c(C(N)=O)nc(-c3cc(OC)c(OC)c(OC)c3)nc21,x,i,x,i,x,x
CCN(CC)S(=O)(=O)c1ccc(-c2nnc(SC)o2)cc1,15%,15µM*,5%,i,1%,3%
Cc1ccnc(NC(=O)c2cccc(OC(F)F)c2)n1,0%,i,16%,i,-9%,5%
CCCc1c(-c2cccc(Cl)c2)ncn1Cc1ccccc1OC,u,16µM*,u,u,x,x
CCOC(=O)c1csc(NC(=O)c2cc(OC)c(OC)c(OC)c2)n1,-14%,u,-20%,i,0.23µM*,u
CC[C@@H](C)[C@H](NC(=O)OC(C)(C)C)c1nnc(S(=O)(=O)Cc2cc(C)ccc2C)o1,16µM*,u,10µM*,i,13%,4.1µM*
O=C(CCCN1C(=O)/C(=C\c2cccs2)SC1=S)Nc1ccc(O)cc1,-6%,i,-27%,i,21µM*,2%
COCCNC(=O)c1c(N)n(CCC2=CCCCC2)c2nc3ccccc3nc12,-1%,u,0%,u,21µM*,15µM*
COc1ccc(-c2nnc3ccc(SC)nn23)cc1,-3%,15µM*,u,i,-4%,2%
CC1CCCCN1C(=O)c1cc(-c2ccc(Cl)c(Cl)c2)on1 (centres undefined),22%,18µM*,18%,i,9%,u
Cc1ccc(-n2nnnc2SCC(=O)N2CCCCC2)cc1,3%,9.2µM*,-1%,i,-4%,1%
O=C(CCN1CCc2ccccc2CC1)c1ccc2c(c1)OCCO2,-3%,u,-1%,i,13µM*,1.3µM*
CC(=O)N=c1c(C#N)cc2c(=O)n3cccc(C)c3nc2n1Cc1ccco1,-4%,u,5%,i,0.58µM*,u
Cc1cccc(OCCCCn2c(C3CC(=O)N(c4ccccc4Cl)C3)nc3ccccc32)c1 (centres undefined),x,i,x,u,x,x

# Screening data deposited in PubChem BioAssay by National Center for Advancing Translational Sciences (NCATS).
